Rows were chosen to be rich in hits. Some 20% of all compounds tested hit in one or more screens of this group.
Cycloheximide cs = counter-screen hit for Shiga toxin inhibitors, cycloheximide; cell reporter, cycloheximide protein synthesis inhibition counterscreen; max response, %; 12% of 300,000 active; AID 2314; in the data active = max response mostly above about 13%, no sharp cut-off; inactive = mostly below about 14%; note: read at 38.3 µM for the half of the compounds with a filed dose
Pf growth 96h = P. falciparum growth inhibition at 96 hour, primary screen for plastid delayed-death inhibitors | 6.9% of 320,000 active | Potency, µM (series often up to 28.7 µM), actives largely listed as inhibitors | P. falciparum luciferase reporter growth, 96 h
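Infected RBCs, 2% Hct / 0.05% parasitemia final; luciferase-reporter P. falciparum; cpd 96 h, 37 C, 5% CO2; luciferase detection reagent; luminescence.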
Pf growth 48h = inhibits P. falciparum growth in the first generation, 48 h; P. falciparum luciferase growth in erythrocytes, 48 h; Potency, µM (top dose mostly 28.7 µM), hits mostly inhibitors; 5.9% of 310,000 active
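Luminescence readout; reporter = integrated firefly luciferase in P. falciparum. RBC culture at 2% hematocrit, 0.1% parasitemia final, 37 C/5% CO2; decreased signal taken as growth inhibition.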
HCMV inh = blocks human cytomegalovirus replication; HFF cells, HCMV-luciferase reporter, 72 h; active compounds read low; activity change, negative = inhibition, % at 57.5 µM; 4.5% of 410,000 active; AID 1259415; in the data active = activity change below about -60%; inconclusive = no clear call, values can overlap the other calls; inactive = above about -39%
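Cell-based, HFFs, 1000 cells/well, 16 h 37C; cpds in DMSO + HCMV-luc, MOI 1 PFU/cell; 72 h 37C; OneGlo luminescence after 5 min RT; norm. to buffer vs Salinomycin 10uM.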
Shiga toxin inh = blocks Shiga toxin action in Vero cells; Vero cells, Shiga toxin protein synthesis inhibition reporter; inhibition, % at 38.7 µM; 9.2% of 290,000 active; AID 2315; in the data active = inhibition mostly above about 28%, no sharp cut-off; inactive = mostly below about 43%
Hits are given with their value; - = inactive; ? = inconclusive; . = no result given; [ ] = remark or other dose. Unless noted, calls come from the whole dose curve; as a rule, active = well fitted inhibition curve with a large enough effect; inconclusive = small, poorly fitted or top-dose-only effect, or another doubt; inactive = no such curve, though single readings can be large or run the other way.

SMILES	Cycloheximide cs	Pf growth 96h	Pf growth 48h	HCMV inh	Shiga toxin inh
CCOC(=O)C1CCN(C(=O)c2cc(S(=O)(=O)N3CCCCCC3)ccc2OC)CC1	.	4.1µM	?	-	.
c1ccc(COC2CCCN(Cc3nc(-c4cccs4)no3)C2)nc1 (centres undefined)	-	-	-	-	-
COc1ccc(-n2nnnc2C(c2ccccc2OC(F)(F)F)N2CCN(C/C=C/c3ccccc3)CC2)cc1 (centres undefined)	.	.	.	-	.
NC(=O)c1cc(-c2csc(-c3cccnc3)n2)ccc1O	-	-	-	-	61
N#Cc1ccc(S(=O)(=O)N[C@H]2CC[C@@]34CCCN3C(=O)CCC[C@H]4[C@H]2Cc2ccccc2)cc1	.	.	.	-	.
Cc1ccc(NC(=O)C(Nc2ccccc2)c2ccccc2)cc1 (centres undefined)	-	?	-	-	-
O=C(COc1ccc(Br)cc1Cl)NC(=O)NC1CCCC1	.	-	-	-	.
COc1cccc(CN(C(=O)Cc2c[nH]c3ccccc23)C(C(=O)NC2CCCCC2)c2cccs2)c1 (centres undefined)	-	12µM	9.3µM	-	-
O=C(COc1ccccc1)NNc1c2ccccc2nc2ccccc12	-	-	5.2µM	-92	-
CC(=O)Nc1ccc(-c2cc3ccccc3o2)cc1	43.4	.	-	-	104.8
CC1CCCCN1C(=O)CCc1nnc(Cc2c[nH]c3ccccc23)o1 (centres undefined)	-	?	-	-	-
COc1ccc2c(c1OC)C(=O)N1c3ccccc3N=C(c3ccc([N+](=O)[O-])cc3)CC21 (centres undefined)	-	-	2.6µM	?	-
O=C(CCCN1C(=O)S/C(=C\C=C\c2ccccc2)C1=O)Nc1ccc(C(=O)O)cc1	-	?	-	-	-
Cc1cc(=O)n2[nH]cc(-c3ccccc3)c2n1	-	9.3µM	-	-	-
O=S(=O)(NCc1cccnc1)c1ccc2c(c1)OCCO2	-	13.1µM	-	-	-
CCCCCc1ccc(-c2nnc(N)s2)cc1	43	-	-	-	74
C/C(CC1CC(C)(C)OC1=O)=N\NC(N)=S (centres undefined)	-	-	-	?	-
Cc1cccc(NNC(=S)Nc2ccccc2)c1	.	.	.	-	.
COc1ccc(OCC(=O)NC(=S)Nc2ccc(S(=O)(=O)Nc3cc(C)on3)cc2)cc1	-	-	-	-	-
Cc1ccccc1Nc1ncnc2c1c(-c1ccccc1)cn2-c1ccc(F)cc1	.	.	.	-	.
CN(C)c1cccc(C(=O)NCc2ccc3c(c2)OCO3)c1	32.5	?	?	-	57.1
CCCNc1c(NS(=O)(=O)c2ccc3c(c2)CCCC3)c(=O)oc2ccccc12	-	?	-	.	-
CCOC(=O)C1CCN(C(=O)C2CCCN2S(=O)(=O)c2ccc(Cl)cc2)CC1 (centres undefined)	-	10µM	-	-	-
Cc1nc(Cl)sc1C(=O)Nc1ccc(C(F)(F)F)cc1	20.4	-	-	-	.
CCOC(=O)C1=C(COC(=O)c2cccc(NC(C)=O)c2)NC(=O)NC1C (centres undefined)	.	-	-	-	.
SMILES	Cycloheximide cs	Pf growth 96h	Pf growth 48h	HCMV inh	Shiga toxin inh
O=C(N/N=C/c1[nH]c2ccccc2c1Cl)c1cccc(Br)c1	-	11.7µM	?	-	-
C[C@@H]1[C@@H](Sc2ccccc2)CC(=O)O[C@@H]1c1ccc(-c2ccccc2)cc1	63	.	.	?	82
O=C(CC(=O)Nc1ccc(Cl)cc1)N/N=C\c1cccc(F)c1	-	10µM	-	-	-
CC(C(=O)Nc1ccc(S(=O)(=O)N2CCCC2)cc1)N(C)CC(=O)Nc1cccc(F)c1 (centres undefined)	.	.	.	-	.
O=C(Nc1ccccc1)Nc1ccc(Br)c(Cl)c1	41.8	-	?	-98.3	71.7
Clc1ccc(CNCC2CCCO2)cc1 (centres undefined)	-	-	-	-	-
O=C(O)c1ccc(Cn2cnc3scc(-c4ccccc4)c3c2=O)cc1	-	-	-	?	-
O=C(CNc1cccc(S(=O)(=O)N2CCCCC2)c1)Nc1ccc(C(F)(F)F)cc1	.	.	.	-79.0	.
Cc1c(-c2nsc(NC(=O)c3cccs3)n2)nnn1-c1ccc(F)cc1	.	.	.	-	.
COc1ccc(Br)c(C(=O)N2CCN(S(=O)(=O)c3cccs3)CC2)c1	-	-	3.7µM	-	-
c1ccc2c(c1)CN1C(=N2)COc2ccccc2C1c1nc2ccccc2[nH]1 (centres undefined)	.	.	.	-	.
O=C(/C=C/c1ccco1)NC(=S)Nc1cccc(C(=O)O)c1	22.8	?	.	-	44.8
CCCCSc1nc2sc3c(c2c(=O)n1-c1ccc(OC)cc1)CCN(C)C3	-	?	9.3µM	?	-
O=C(NCCCNCCCNC(=O)c1ccccn1)c1ccccn1	-	-	-	-	-
CCOc1ccc(C(=O)NCC(=O)N2CCCCCCC2)cc1	.	?	?	-	.
Cn1cccc1-c1cc(C(=O)N/N=C/c2ccc(F)cc2)[nH]n1	-	-	-	-	-
CC(=O)n1cc([C@@H]2C=C(C(=O)NCc3ccccc3)O[C@H](OCc3ccc(CO)cc3)C2)c2ccccc21	-	5.2µM	12µM	-	-
COc1ccc(C(CC(=O)c2ccccc2)CC(=O)c2ccccc2)cc1	-	?	?	-	-
CC(C)=CCN1CCN(Cc2cnc(N3CCOCC3)s2)CC1CCO (centres undefined)	58	12µM	-	-	98
Cc1ccc2nc(NC(=O)c3cc(=O)c4cc(Cl)ccc4o3)sc2c1	.	.	.	-	.
O=S(=O)(NCCc1csc2nc(-c3ccccc3)nn12)c1cc(F)ccc1F	.	.	.	-	.
O=C1c2ccccc2NC(c2ccccc2)N1c1ccc(O)cc1 (centres undefined)	-	-	-	-	-
O=C(NCCC1=CCCCC1)c1ccc2c(c1)N(Cc1ccc(Cl)cc1)C(=O)c1ccccc1S2(=O)=O	.	.	.	-	.
CC(C)CN(C(=O)COC(=O)c1nc(Cl)ccc1Cl)c1c(N)n(Cc2ccccc2)c(=O)[nH]c1=O	-	-	-	-	-
C[n+]1cc[nH]c1SCC(=O)c1ccccc1	37.2	-	.	-	-
SMILES	Cycloheximide cs	Pf growth 96h	Pf growth 48h	HCMV inh	Shiga toxin inh
CC(OC(=O)C1CCCC1)C(=O)Nc1ncc(Cl)cc1Cl (centres undefined)	.	-	?	-	.
C=CCN(c1ccc(F)cc1)S(=O)(=O)c1cc(C(=O)NC2CCC(O)CC2)ccc1Cl (centres undefined)	.	5.22µM	?	-	.
COC(=O)CNC(=O)C(NC(=O)OCc1ccccc1)C(C)C (centres undefined)	-	?	-	-	-
c1ccc(CCCc2nc(-c3ccccn3)no2)cc1	46	?	-	-	62
COc1ccc(-c2cc(C(F)(F)F)n3nc(C(=O)NCCCn4ccnc4)cc3n2)cc1	22.9	-	.	-	-
O=C(Nc1ccc2c(c1)OCO2)N[C@H]1CC[C@@]23CCCN2C(=O)CCC[C@H]3C1Cc1ccccc1 (some centres undefined)	.	.	.	-	.
COc1ccc(/C=C2\CCCc3c2nc2ccccc2c3C(=O)OCC(=O)c2c(N)n(C)c(=O)n(C)c2=O)cc1	-	4.15µM	?	.	-

High-throughput results from PubChem BioAssay.
